Our source for the Potency, max response and outcome values is PubChem BioAssay (NCATS).

SMILES strings stand for the structures. Results filed as inconclusive are left out. Values without a mark were called inactive. Activity calls are given as the source filed them. Calls come from the whole dose curve; as a rule, active = well fitted inhibition curve with a large enough effect; inconclusive = small, poorly fitted or top-dose-only effect; inactive = flat fitted curve, though single readings scatter.
% is set by controls: 0 for no effect and ±100 for the full control effect; potency is the fitted concentration of half-maximal effect.

The first experiment relates to CRL-7250. The experiment in a line: Cytotoxic Profiling of Annotated Libraries Using Quantitative High-Throughput Screening (AID 1296008). Note: nearly all actives have a fitted effect of over 60% in size. The conditions noted are these: Five cell lines viability, CellTiter-Glo ATP luminescence, 48-72 h; max response: stronger effect = lower value. A digest of the protocol:
(§1)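 Cytotoxicity was measured as CellTiter-Glo ATP luminescence, read after 10 min at room temperature. Compound treatment of the cells lasted 48 or 72 hr at 37 degrees Celsius in a qHTS format.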
On to `C[C@@H]1O[C@@H](O[C@H]2[C@H](OC(=O)[C@]34CCC(C)(C)C[C@H]3C3=CCC5[C@@]6(C)C[C@H](O)[C@H](O[C@@H]7O[C@H](CO)[C@@H](O)[C@H](O)[C@H]7O)[C@](CO)(C(=O)O)C6CC[C@@]5(C)[C@]3(C)C[C@H]4O)OC[C@H](O)[C@@H]2O)[C@H](O)[C@H](O)[C@H]1O[C@@H]1OC[C@@H](O)[C@H](O[C@@H]2OC[C@](O)(CO)[C@H]2O)[C@H]1O` (stereo partly drawn), for which the Potency was 1.38 µM (active).
Same read-out and setting: under `CN1CCN(Cc2ccc(NC(=O)Cc3ccc(Oc4cc(NC(=O)C5CC5)ncn4)cc3)cc2C(F)(F)F)CC1` stands 5.8 µM (active); under `CC[C@@H](C)Nc1cc(C(=O)NC2CC3CC[C@@H](C2)N3c2ccc(C(=O)C3CC3)cn2)c(C)cc1C(N)=O` (stereo partly drawn), 0.231 µM (active).
On the same count and under the same terms, then `CCCCNc1ncc(C(=O)NCc2ccc(-n3ccnc3)cc2)c(NC2CCC(O)CC2)n1` (stereo not drawn), with 13 µM (active).
`C[C@@H](N[C@H]1CCCC[C@@H]1NC(=O)c1ccc(Cl)cc1)c1cccc2ccccc12`: the max response is 0.829%.
Take `O=C(NCCCc1ccccc1)c1cccc(-c2cc(O)c3ncccc3c2)c1`: the Potency is 5.17 µM (active).
Still for that read-out and setting: under `CN(C)CCOC(C)(c1ccccc1)c1ccc(Cl)cc1` (stereo not drawn) stands 25.9 µM (active).
Take `COc1cc(NC(=O)c2cccc(-n3cc(NC(=O)Nc4cccc(C)c4)cn3)c2)cc(OC)c1OC`: the molecule was classed as inactive.
For `CCn1c2ccccc2c2cc(Nc3ccnc(NCCCN4CCOCC4)n3)ccc21`, the Potency is 18.4 µM (active).
For the molecule `COc1cc(S(C)(=O)=O)ccc1Nc1nc2ccc(-c3ccc(NC(=O)[C@H](C)c4ccc(F)cc4)cc3)cn2n1`, the result was inactive.
In the case of `Fc1ccc2[nH]ccc2c1-c1nc(N2CCOCC2)c2sc(CN3CCN(CC4CC4)CC3)cc2n1`, the max response was -20.6%.
`CC(C)S(=O)(=O)Nc1ccc(F)c(C(=O)c2c[nH]c3ncc(-c4cccnc4)cc23)c1F`: the Potency was 18.4 µM (active).
Still for that read-out and setting: then `C=C1C(=O)O[C@H]2/C=C(/C)[C@@H](OC(C)=O)C/C=C(\C)C[C@@H](OC(=O)/C(=C/C)COC(=O)/C(=C/C)CO)[C@@H]12`, with 8.93 µM (active).
As for `Cn1ncc(Cl)c1-c1cc(C(=O)N[C@H](CN)Cc2ccc(F)c(F)c2)sc1Cl`, the max response is -4.08%.
`O=C1C(Cc2ccc(O)cc2)N2C(=O)CCN(C(=O)NCc3ccccc3)C2CN1Cc1cccc2ccccc12` (stereo not drawn): the Potency is 4.61 µM (active).
On to `COc1ccnc(CS(=O)c2nc3cc(OC(F)F)ccc3[nH]2)c1OC` (stereo not drawn), for which the max response is -13.2%.
On to `COC1CC(=O)C23C(=O)NC(Cc4c[nH]c5ccccc45)C2C(C)C2(C)OC2C3/C=C/CC(C)CC1O` (stereo not drawn), for which the Potency was 5.02 µM (active).
As for `C=C1C(=O)O[C@@H]2C[C@H](C)[C@@H]3CC(=O)C(C)=C3C[C@H]12`, the Potency is 10.3 µM (active).
As for `COc1ccc(CCCN2CCC(COC(c3ccccc3)c3ccccc3)CC2)cc1`, the max response is -2.98%.
Consider `C=C1C(=O)O[C@@H]2[C@H]3C(C)=CC(=O)C3=C(C)CC[C@@H]12`, for which the Potency is 7.31 µM (active).
For the molecule `Fc1ccc(-c2nc(C3CCNCC3)sc2-c2ccnc(NC3CC3)n2)cc1`, the molecule was classed as inactive.
With `COC1CC/C=C(\C)C(=O)Nc2cc(O)cc(c2)CC(C)CC(OC)C(O)C(C)/C=C(\C)C1OC(N)=O` (stereo not drawn), the Potency was 3.17 µM (active).
On the same count and under the same terms, under `CC(C)C[C@@H]1NC(=O)[C@@H](Cc2ccccc2)NC(=O)C(CCCCCC(=O)C2CO2)NC(=O)[C@@H]2CCCCN2C1=O` (stereo partly drawn) stands 3.55 µM (active).
Same read-out and setting: under `OC1C=C2C3CN(Cc4cc5c(cc43)OCO5)C2CC1O` (stereo not drawn) stands 8.2 µM (active).
Take `COc1cc2nc(C3CC3)nc(N3CCN(c4ccccc4OC)CC3)c2cc1OC`: the max response was -2.72%.
For `C=C1C(=O)OC2/C=C(\COC(C)=O)CC/C=C(\C=O)CC(OC(=O)CC(C)C)C12` (stereo not drawn), the Potency was 7.96 µM (active).

The next experiment relates to HEK293. The description is as above. To be noted: Five cell lines viability, CellTiter-Glo ATP luminescence, 48-72 h; max response: stronger effect = lower value. A digest of the protocol: as §1
Regarding `Cn1c(=O)c2c(ncn2Cc2ccc(C(C)(C)C)cc2)n(C)c1=O`, the Potency was 1.64 µM (active).
Still for that read-out and setting: then `COC(=O)CC1OC(C)C2=C(O)c3c(O)cccc3C(=O)C23OC13` (stereo not drawn), with 2.86 µM (active); and `O=C1Nc2nc(-c3c(O)cccc3OCC3CC3)cc([C@@H]3CCCNC3)c2CO1`, with 20.6 µM (active).
Still for that read-out and setting: under `CC(O)C(C)n1ncn(-c2ccc(N3CCN(c4ccc(OCC5COC(Cn6cncn6)(c6ccc(Cl)cc6Cl)O5)cc4)CC3)cc2)c1=O` (stereo not drawn) stands 16.4 µM (active).
As to `CN1CCN(c2ccc(Nc3cc(-c4cccc(-n5ccc6cc(C7CC7)cc(F)c6c5=O)c4CO)cn(C)c3=O)nc2)CC1`, the Potency is 11.6 µM (active).
As for `CCCCNc1ncc(-c2ccc(CN3CCOCC3)cn2)c(NC2CCC(O)CC2)n1` (stereo not drawn), the max response was -11.5%.
As to `COc1cc2c(cc1OC(C)C)[C@H](c1ccc(Cl)cc1)N(c1ccc(N(C)CC3CCC(N4CCN(C)C(=O)C4)CC3)cc1)C(=O)C2` (stereo partly drawn), the max response is -97.2%.
As to `CC(C)n1cnc2c(-c3cnc(N)nc3)nc(N3CCOCC3)nc21`, the Potency was 1.78 µM (active).
With `Nc1nc(NC2CC2)cc(-c2cccc(Cl)c2Cl)n1`, the Potency was 18.4 µM (active).
Still for that read-out and setting: then `COc1cc(CCC2=NN=C(NC(=O)c3ccc(N4C[C@@H](C)N[C@@H](C)C4)cc3)C2)cc(OC)c1`, with 18.4 µM (active).
The same measure, in the same setting: then `CCC(C)CC(=O)OC1C(=O)C(CO)=CC(O)C1C(C)C` (stereo not drawn), with 8.2 µM (active); and `COCC(=O)NC/C=C/c1ccc2ncnc(Nc3ccc(Oc4ccc(C)nc4)c(C)c3)c2c1`, with 14.6 µM (active).
In the case of `CC(C)=CCCC1(C)/C=C/C(OC(=O)C=C(C)C)C(C)(O)/C=C/C(=O)/C(CO)=C\C1` (stereo not drawn), the Potency was 2.52 µM (active).
Take `C[C@@H]1O[C@@H](O[C@H]2[C@H](OC(=O)[C@]34CCC(C)(C)C[C@H]3C3=CCC5[C@@]6(C)C[C@H](O)[C@H](O[C@@H]7O[C@H](CO)[C@@H](O)[C@H](O)[C@H]7O)[C@](CO)(C(=O)O)C6CC[C@@]5(C)[C@]3(C)C[C@H]4O)OC[C@H](O)[C@@H]2O)[C@H](O)[C@H](O)[C@H]1O[C@@H]1OC[C@@H](O)[C@H](O[C@@H]2OC[C@](O)(CO)[C@H]2O)[C@H]1O` (stereo partly drawn): the Potency was 0.692 µM (active).
Turning to `CN1CCN(Cc2ccc(NC(=O)Cc3ccc(Oc4cc(NC(=O)C5CC5)ncn4)cc3)cc2C(F)(F)F)CC1`, the max response was -105%.
With `CC[C@@H](C)Nc1cc(C(=O)NC2CC3CC[C@@H](C2)N3c2ccc(C(=O)C3CC3)cn2)c(C)cc1C(N)=O` (stereo partly drawn), the Potency was 0.0517 µM (active).
Turning to `CCCCNc1ncc(C(=O)NCc2ccc(-n3ccnc3)cc2)c(NC2CCC(O)CC2)n1` (stereo not drawn), the Potency was 7.31 µM (active).
On the same count and under the same terms, under `C[C@@H](N[C@H]1CCCC[C@@H]1NC(=O)c1ccc(Cl)cc1)c1cccc2ccccc12` stands 20.6 µM (active).
On to `O=C(NCCCc1ccccc1)c1cccc(-c2cc(O)c3ncccc3c2)c1`, for which the Potency is 20.6 µM (active).
For the molecule `CN(C)CCOC(C)(c1ccccc1)c1ccc(Cl)cc1` (stereo not drawn), the Potency is 20.6 µM (active).
Turning to `COc1cc(NC(=O)c2cccc(-n3cc(NC(=O)Nc4cccc(C)c4)cn3)c2)cc(OC)c1OC`, the Potency is 9.2 µM (active).
On to `CCn1c2ccccc2c2cc(Nc3ccnc(NCCCN4CCOCC4)n3)ccc21`, for which the Potency was 9.2 µM (active).
For the molecule `COc1cc(S(C)(=O)=O)ccc1Nc1nc2ccc(-c3ccc(NC(=O)[C@H](C)c4ccc(F)cc4)cc3)cn2n1`, the Potency was 0.331 µM (active).
On to `Fc1ccc2[nH]ccc2c1-c1nc(N2CCOCC2)c2sc(CN3CCN(CC4CC4)CC3)cc2n1`, for which the Potency was 18.4 µM (active).
On the same count and under the same terms, then `CC(C)S(=O)(=O)Nc1ccc(F)c(C(=O)c2c[nH]c3ncc(-c4cccnc4)cc23)c1F`, with 14.6 µM (active); and `C=C1C(=O)O[C@H]2/C=C(/C)[C@@H](OC(C)=O)C/C=C(\C)C[C@@H](OC(=O)/C(=C/C)COC(=O)/C(=C/C)CO)[C@@H]12`, with 3.17 µM (active); and `Cn1ncc(Cl)c1-c1cc(C(=O)N[C@H](CN)Cc2ccc(F)c(F)c2)sc1Cl`, with 1.3 µM (active).
Take `O=C1C(Cc2ccc(O)cc2)N2C(=O)CCN(C(=O)NCc3ccccc3)C2CN1Cc1cccc2ccccc12` (stereo not drawn): the Potency was 4.11 µM (active).
Still for that read-out and setting: then `COC1CC(=O)C23C(=O)NC(Cc4c[nH]c5ccccc45)C2C(C)C2(C)OC2C3/C=C/CC(C)CC1O` (stereo not drawn), with 7.09 µM (active).
Same read-out and setting: under `C=C1C(=O)O[C@@H]2C[C@H](C)[C@@H]3CC(=O)C(C)=C3C[C@H]12` stands 8.2 µM (active).
On to `C=C1C(=O)O[C@@H]2[C@H]3C(C)=CC(=O)C3=C(C)CC[C@@H]12`, for which the Potency is 2.06 µM (active).
As to `Fc1ccc(-c2nc(C3CCNCC3)sc2-c2ccnc(NC3CC3)n2)cc1`, the Potency was 1.64 µM (active).
Turning to `COC1CC/C=C(\C)C(=O)Nc2cc(O)cc(c2)CC(C)CC(OC)C(O)C(C)/C=C(\C)C1OC(N)=O` (stereo not drawn), the Potency was 2.52 µM (active).
With `CC(C)C[C@@H]1NC(=O)[C@@H](Cc2ccccc2)NC(=O)C(CCCCCC(=O)C2CO2)NC(=O)[C@@H]2CCCCN2C1=O` (stereo partly drawn), the Potency is 2.82 µM (active).
On the same count and under the same terms, under `OC1C=C2C3CN(Cc4cc5c(cc43)OCO5)C2CC1O` (stereo not drawn) stands 6.51 µM (active); under `COc1cc2nc(C3CC3)nc(N3CCN(c4ccccc4OC)CC3)c2cc1OC`, 18.4 µM (active).
On the same count and under the same terms, then `C=C1C(=O)OC2/C=C(\COC(C)=O)CC/C=C(\C=O)CC(OC(=O)CC(C)C)C12` (stereo not drawn), with 2.82 µM (active).
